# TRHR enhancer: allosterically enhances the human TRH receptor. P34981. TRHR cells, fluo-8 calcium fluorescence, EC20 TRH enhancement. enhancement, % at 2 µM. 360,000 tested, 0.66% active. AID 493056; in the data active means enhancement above about 30%
# Target sequence (P34981 whole entry, looked up): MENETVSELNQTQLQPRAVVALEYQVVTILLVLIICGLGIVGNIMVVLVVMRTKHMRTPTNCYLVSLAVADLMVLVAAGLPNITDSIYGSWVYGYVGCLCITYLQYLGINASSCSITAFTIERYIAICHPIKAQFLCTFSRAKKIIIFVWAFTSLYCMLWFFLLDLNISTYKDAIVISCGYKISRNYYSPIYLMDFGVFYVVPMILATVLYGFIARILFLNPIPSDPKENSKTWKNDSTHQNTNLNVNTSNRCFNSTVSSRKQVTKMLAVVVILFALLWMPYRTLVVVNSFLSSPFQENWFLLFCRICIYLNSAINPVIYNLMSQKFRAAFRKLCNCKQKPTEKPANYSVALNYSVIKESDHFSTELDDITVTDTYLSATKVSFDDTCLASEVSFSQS
#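 Enhancer read-out: after compound pinning and an initial kinetic agonist-mode read, an EC20 of TRH (10 nM final) was injected and fluo-8 calcium signal (Ex 480/Em 530) followed at 1 s/cycle for 100 cycles in TRHR-expressing cells.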
# GRP78 ERSR act: ER stress response induction in glioma | 420,000 tested, 0.02% active | AID 602332 | U87-MG GRP78 promoter luciferase reporter, 16 h | Potency, µM, hits mostly activators; active means well fitted activation curve with a large enough effect; further: series mostly up to about 76 µM; nearly all actives have a fitted effect of over 35% in size
#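 Stably transfected U87-MG glioma cells carrying a GRP78-based luciferase sensor; 16 h compound incubation. Luminescence end-point read 10 min after Bright-Glo addition at room temperature.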
# D1 antag: human D1 dopamine receptor antagonism | P21728 | HEK293 TREx D1 cells, calcium flux, dopamine EC80; hits give low values | activity change, negative = inhibition, % at 10 µM | 360,000 tested, 3.2% active | AID 504652; in the data active means activity change below about -30%
#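 Inducible Hek293 Trex D1 cells (tetracycline, overnight, 30 C). Calcium dye 30–90 min RT. Antagonist mode: EC80 dopamine added after 180 s compound read.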
# TRHR ag: TRH receptor (human) agonism; P34981; 360,000 tested, 0.18% active; activation, % at 2 µM; TRHR cells, calcium flux fluo-8, FDSS agonist mode
#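 TRHR-expressing cells, plated overnight in medium with 10% serum, were loaded with fluo-8 calcium dye at room temperature. After a 10 s baseline, library compound was pin-added and calcium release was recorded kinetically (ex 480/em 530) as agonist response.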
# D1 agonist: activates the human D1 dopamine receptor. HEK293 T-REx D1 cells, calcium flux, agonist mode. activation, % at 2 µM. 360,000 tested, 1% active
#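 Tetracycline-induced HEK293 TREx D1 cells, force-coupled to calcium signalling, were dye-loaded with a no-wash calcium kit. Compound was pin-added after a 10 s baseline. Fluorescence was read kinetically at 1 cycle/s for 180 s, with calcium rises flagged as agonism.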
# D1 PAM: human D1 dopamine receptor positive modulation | P21728 | HEK293 TREx D1 cells, calcium flux, dopamine EC20 potentiation | potentiation, % at 10 µM | 360,000 tested, 0.036% active | AID 504651; in the data active means potentiation above about 30%
# Numbers stand for hits; - = inactive; . = no result shown. Hits are enriched below; roughly 4% of the tested compounds scored in any of these assays. Unless noted, no stated cut-off is given here; in the data, active means activation above about 30%; inactive means the rest.
SMILES,TRHR enhancer,GRP78 ERSR act,D1 antag,TRHR ag,D1 agonist,D1 PAM
COC(=O)/C=C/C1c2ccccc2C(OC)C1C (stereo unspecified),.,-,.,.,.,.
C/C=C/C1Oc2ccc(OC)cc2N2C(=O)C(C)C(OCOC)C12 (stereo unspecified),.,-,.,.,.,.
CCOC(=O)N1CCC(Nc2c(OCC)c(=O)c2=O)CC1,-,-,-34,-,-,-
COCCCNc1oc(-c2ccc(COc3ccccc3C)o2)nc1C#N,-,-,-,-,-,-
Cc1ccc(NC(=O)Nc2ccccc2)cc1[N+](=O)[O-],-,-,-33,-,-,-
S=C(NCCCN1CCOCC1)N1CCN(c2nc(-c3ccc(Cl)cc3)cs2)CC1,-,-,-54.9,-,-,-
C=CC[C@@H]1C=C[C@H](O/N=C(\C)CCN2CCc3nc(-c4ccccc4)c(-c4ccccc4)cc3C2)[C@H](CO)O1,.,-,.,.,.,.
CCOC(=O)c1c(C)[nH]c(C(=O)N/N=C/c2ccc(Br)cc2)c1C,-,-,-40,-,-,-
Cc1ccccc1NC(=O)COC(=O)c1ccc(CSc2ccc(Cl)cc2)cc1,-,-,-,-,179,-
COC(=O)c1cc(S(=O)(=O)N2CCN(c3cccc(OC)c3)CC2)cn1C,-,-,-,-,-,-
Nc1ccc(C2(c3ccc(N)cc3)C(=O)Nc3ccccc32)cc1,-,-,-,-,-,-
Cc1ccc(Cl)cc1-n1ncc2c(NCCc3ccccc3)ncnc21,-,-,-,-,-,-
O=C(c1ccccc1)c1nn(-c2cccc(Cl)c2)c2nc(-c3ccccc3)cc(=O)n12,-,-,-74,-,-,-
COc1ccc(-c2nc(SCC(=O)Nc3ccc4c(c3)OCCO4)c(-c3ccc(F)cc3)[nH]2)cc1OC,-,-,-,-,-,-
Cc1cc(-c2ccc(C(C)C)c(S(=O)(=O)NCc3ccco3)c2)on1,-,-,-,-,-,-
Cc1ccccc1OCC(=O)N1N=C(C(F)(F)F)CC1(O)C(C)(C)C (stereo unspecified),-,-,-,-,59,-
COc1cc(OC)c(OC)cc1/C=C/c1nc2cc3ccccc3cc2c(=O)n1-c1ccccc1Br,-,-,-,-,78,-
Cc1oc(-c2ccc(Cl)cc2)nc1CN1CCC(C(=O)N2CCN(Cc3ccccc3)CC2)CC1,-,-,-68,-,33,.
Cc1cc(OCc2cc(C(=O)NC3CCC3)no2)cc(C)c1Cl,-,-,-,-,-,-
CC(Oc1ccc(Cl)cc1Cl)C(=O)NCCN1CCOCC1 (stereo unspecified),-,-,-,-,-,-
Cc1noc(/C=C/N(C)C)c1S(=O)(=O)N1CCC(C(=O)Nc2ccc(Cl)cc2)CC1,-,-,-45,-,-,-
O=C(CSc1nc2ncccc2[nH]1)NCCc1ccccc1,-,-,-38.9,-,-,-
Cc1c(CN2CCOc3ccc(C(C)(O)COc4ccccc4)cc3C2)cnn1C (stereo unspecified),.,-,.,.,.,.
O=C(Nc1ccccc1N1CCOCC1)c1cccnc1,-,-,-79,-,-,-
CCOC(=O)c1ccc(Nc2c(-c3cccc(O)c3)nc3nc[nH]n23)cc1,-,-,-,-,-,-
SMILES,TRHR enhancer,GRP78 ERSR act,D1 antag,TRHR ag,D1 agonist,D1 PAM
COc1cccc(/C=N/NC(=O)c2[nH]c(C)c(C(=O)N/N=C/c3cccc(OC)c3O)c2C)c1O,-,-,-77,-,-,-
O=C(NCCN1CCOCC1)Nc1ccc(Cl)cc1Cl,-,-,-44.5,-,-,-
O=C(Nc1sc2c(c1C(=O)O)CCC2)C(=O)N1CCOCC1,-,-,-,-,-,-
COc1ccccc1-c1noc(-c2ccccc2C(=O)NCC2CCCO2)n1 (stereo unspecified),-,-,-,-,-,-
Cc1cc(=O)[nH]c(Cc2ccc(OC(C)C)cc2)n1,-,-,-76,-,-,-
N#Cc1cc([N+](=O)[O-])ccc1N1CCN(c2ccccc2O)CC1,-,-,-30.2,-,-,-
CC(C)(C)C(=O)Nc1ccc2nc(SCCOc3ccccc3Cl)sc2c1,-,-,-,-,30,-
Cc1cc(I)ccc1Nc1nc(NCCN2CCOCC2)nc(N2CCOCC2)n1,.,-,.,.,.,.
COc1ccc(-c2cc(C(=O)NCc3ccccc3)no2)cc1OC,-,-,-,-,37,-
COc1cc(/C=C2/C(=N)N3N=C(C(C)C)SC3=NC2=O)ccc1OS(=O)(=O)c1ccccc1,-,-,-30.7,-,-,-
Cc1cc(C)cc(OCC(=O)NCc2nc(-c3ccccc3)no2)c1,-,-,-58.0,-,-,-
NS(=O)(=O)c1cc(C(=O)NC2CCSc3ccccc32)ccc1Cl (stereo unspecified),-,-,-,-,-,-
O=[N+]([O-])c1cc(CSC2=NCCN2)ccc1O,-,-,-55,-,-,-
CCCCCCC1CCC(C(=O)Nn2c(C)nc3ccccc3c2=O)CC1 (stereo unspecified),-,-,-,-,-,-
Cc1ccc(NC(=O)CN(C)C(=O)COC(=O)CNS(=O)(=O)c2ccc(Br)cc2Cl)cc1,-,-,-34,-,-,-
CC(C)(C)n1nnnc1C(c1ccncc1)N1CCN(C2CCCCC2)CC1 (stereo unspecified),-,-,-,-,-,-
COc1ccc([C@H]2CC(=O)C=C(c3ccc(-c4ccccc4)cc3)C2)cc1OC,-,-,-,-,-,-
COc1ccc(CCN(C)C(=O)CN2C(=O)NC3(CCCCCC3)C2=O)cc1OC,-,-,-60,-,-,-
COc1ccc(/C=C2/SC(=S)N(NS(=O)(=O)c3ccc(C)cc3)C2=O)cc1,-,-,-47,-,-,.
COc1cccc(CN2CCC(n3cc(C(=O)NC4CCCC4)nn3)CC2)c1O,.,-,.,.,.,.
CC(=O)Nc1ccc(SCc2c(C)noc2C)cc1,-,-,-,-,-,-
CCOC(=O)N1CCN(c2c(N3CCC(N4CCCCC4)CC3)c(=O)c2=O)CC1,-,-,-,-,-,.
